Experiment in all cases: DAPPL (digital affinity profiling via proximity ligation, sequencing); 10 mM Tris-HCl pH 7.5, 50 mM NaCl, 1 mM DTT, 4% glycerol, room temperature, 30 min; GST-TFs on glutathione beads, 16-mer random dsDNA library, 0.1% formaldehyde crosslink after washing; high values mean tight binding
The target in one assay is T1, FLI1 (Homo sapiens, UniProt Q01543 1-452).
T1 sequence: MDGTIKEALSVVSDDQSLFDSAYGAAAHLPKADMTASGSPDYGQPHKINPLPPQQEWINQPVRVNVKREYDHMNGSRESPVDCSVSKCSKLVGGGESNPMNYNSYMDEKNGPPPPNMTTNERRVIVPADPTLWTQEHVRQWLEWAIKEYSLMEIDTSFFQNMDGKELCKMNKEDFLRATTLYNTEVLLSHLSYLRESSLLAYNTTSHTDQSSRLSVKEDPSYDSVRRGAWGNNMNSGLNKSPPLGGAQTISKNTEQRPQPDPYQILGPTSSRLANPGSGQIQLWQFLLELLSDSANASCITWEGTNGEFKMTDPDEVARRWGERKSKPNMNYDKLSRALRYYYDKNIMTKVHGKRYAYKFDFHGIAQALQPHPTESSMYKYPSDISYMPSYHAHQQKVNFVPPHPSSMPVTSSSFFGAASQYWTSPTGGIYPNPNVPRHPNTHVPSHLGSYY
To be noted: protein: recombinant; tags: N-terminal GST; dsDNA, one strand shown. A digest of the protocol:
(§1)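 The binding signal reported is, for every hexamer, its read frequency for a factor over its read frequency for the tag-only sample. Reads came from pools of yeast-expressed, GST-fused human transcription factors on glutathione beads, barcoded with DNA and mixed with that sample, which were incubated with 200 nmole of a random double-stranded 16-mer DNA library in Tris/NaCl/DTT/glycerol buffer at room temperature for 30 min. After washing, the pools were crosslinked with 0.1% formaldehyde, proximity-ligated with BsaI/T4 ligase for 1 h at 37 °C, PCR-amplified and sequenced on an Illumina NextSeq500.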

The target of a further assay is T2, ELK1 (Homo sapiens, UniProt P19419 1-428).
T2 sequence: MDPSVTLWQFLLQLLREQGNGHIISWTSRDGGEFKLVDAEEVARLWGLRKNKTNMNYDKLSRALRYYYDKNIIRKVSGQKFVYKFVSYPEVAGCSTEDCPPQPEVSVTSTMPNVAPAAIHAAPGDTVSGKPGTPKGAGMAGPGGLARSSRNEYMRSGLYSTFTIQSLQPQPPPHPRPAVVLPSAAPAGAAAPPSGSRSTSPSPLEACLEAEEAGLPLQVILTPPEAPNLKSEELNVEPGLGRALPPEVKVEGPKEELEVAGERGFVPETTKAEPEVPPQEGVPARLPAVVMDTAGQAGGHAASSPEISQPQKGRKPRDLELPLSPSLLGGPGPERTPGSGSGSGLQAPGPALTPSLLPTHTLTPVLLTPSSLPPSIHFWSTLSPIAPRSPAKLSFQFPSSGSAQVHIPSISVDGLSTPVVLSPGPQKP
To be noted: protein: recombinant; tags: N-terminal GST; dsDNA, one strand shown. A digest of the protocol:
as §1

The target of another assay is T3, GABPA (Homo sapiens, UniProt Q06546 1-454).
T3 sequence: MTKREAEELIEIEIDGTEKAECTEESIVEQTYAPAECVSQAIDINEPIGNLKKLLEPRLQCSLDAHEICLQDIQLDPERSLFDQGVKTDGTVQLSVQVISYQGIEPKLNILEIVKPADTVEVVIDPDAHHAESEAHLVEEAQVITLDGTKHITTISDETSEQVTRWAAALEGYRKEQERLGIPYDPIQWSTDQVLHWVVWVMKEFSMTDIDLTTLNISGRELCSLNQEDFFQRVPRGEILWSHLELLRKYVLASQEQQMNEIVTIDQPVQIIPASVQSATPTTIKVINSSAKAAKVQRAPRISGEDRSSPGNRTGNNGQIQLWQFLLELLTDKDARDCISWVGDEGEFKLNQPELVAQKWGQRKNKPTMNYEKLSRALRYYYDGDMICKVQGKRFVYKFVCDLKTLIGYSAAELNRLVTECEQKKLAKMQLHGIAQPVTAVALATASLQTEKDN
The conditions noted are these: protein: recombinant; tags: N-terminal GST; dsDNA, one strand shown. An outline of the steps:
as §1

For the next assay, the target named is T4, ERG (Homo sapiens, UniProt P11308 1-479).
T4 sequence: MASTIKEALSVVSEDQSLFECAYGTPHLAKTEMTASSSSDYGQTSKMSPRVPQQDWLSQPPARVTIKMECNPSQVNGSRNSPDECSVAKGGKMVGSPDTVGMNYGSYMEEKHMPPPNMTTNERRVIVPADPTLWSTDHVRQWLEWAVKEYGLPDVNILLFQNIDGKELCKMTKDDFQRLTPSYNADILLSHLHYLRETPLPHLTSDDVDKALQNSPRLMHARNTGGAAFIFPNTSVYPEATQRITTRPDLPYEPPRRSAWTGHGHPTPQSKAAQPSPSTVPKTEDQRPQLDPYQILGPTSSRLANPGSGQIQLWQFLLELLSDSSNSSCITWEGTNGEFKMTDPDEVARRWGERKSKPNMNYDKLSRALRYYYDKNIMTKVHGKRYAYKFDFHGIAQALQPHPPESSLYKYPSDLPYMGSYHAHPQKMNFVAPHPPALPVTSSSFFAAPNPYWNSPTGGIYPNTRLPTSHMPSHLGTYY
To be noted: protein: recombinant; tags: N-terminal GST; dsDNA, one strand shown. An outline of the steps:
as §1

The next assay addresses ELF1 (Homo sapiens, UniProt P32519 1-619). The conditions noted are these: protein: recombinant; tags: N-terminal GST; dsDNA, one strand shown. An outline of the steps:
as §1

For the next assay, the target named is T5, EHF (Homo sapiens, UniProt Q9NZC4 1-300).
T5 sequence: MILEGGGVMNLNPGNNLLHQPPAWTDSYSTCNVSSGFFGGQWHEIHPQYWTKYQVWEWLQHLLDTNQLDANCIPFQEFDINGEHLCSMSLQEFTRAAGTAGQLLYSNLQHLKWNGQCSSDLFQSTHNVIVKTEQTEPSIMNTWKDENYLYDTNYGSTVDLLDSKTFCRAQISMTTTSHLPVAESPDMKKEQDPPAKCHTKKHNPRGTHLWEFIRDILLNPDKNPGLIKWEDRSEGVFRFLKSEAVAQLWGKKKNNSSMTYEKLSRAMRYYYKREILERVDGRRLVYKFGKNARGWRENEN
To be noted: protein: recombinant; tags: N-terminal GST; dsDNA, one strand shown. A digest of the protocol: as §1

A further assay addresses SPI1 (Homo sapiens, UniProt P17947 1-270). To be noted: protein: recombinant; tags: N-terminal GST; dsDNA, one strand shown. An outline of the steps: as §1
Another assay deals with SPIB (Homo sapiens, UniProt Q01892 1-262). The conditions noted are these: protein: recombinant; tags: N-terminal GST; dsDNA, one strand shown. A digest of the protocol:
as §1

In a further assay the target is T6, ELK3 (Homo sapiens, UniProt P41970 1-407).
T6 sequence: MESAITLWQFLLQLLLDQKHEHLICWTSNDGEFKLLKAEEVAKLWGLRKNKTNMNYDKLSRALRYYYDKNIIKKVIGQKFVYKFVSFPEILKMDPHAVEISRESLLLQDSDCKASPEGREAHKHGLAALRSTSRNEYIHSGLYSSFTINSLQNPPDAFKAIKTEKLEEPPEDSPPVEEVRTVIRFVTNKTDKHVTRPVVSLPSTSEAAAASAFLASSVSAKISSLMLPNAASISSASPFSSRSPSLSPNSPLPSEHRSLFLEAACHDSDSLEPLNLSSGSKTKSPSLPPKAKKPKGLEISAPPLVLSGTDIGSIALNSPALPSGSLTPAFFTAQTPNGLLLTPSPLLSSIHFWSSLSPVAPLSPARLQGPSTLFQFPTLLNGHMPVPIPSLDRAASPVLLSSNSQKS
To be noted: protein: recombinant; tags: N-terminal GST; dsDNA, one strand shown. A digest of the protocol: as §1

In another assay the target is T7, FEV (Homo sapiens, UniProt Q99581 1-238).
T7 sequence: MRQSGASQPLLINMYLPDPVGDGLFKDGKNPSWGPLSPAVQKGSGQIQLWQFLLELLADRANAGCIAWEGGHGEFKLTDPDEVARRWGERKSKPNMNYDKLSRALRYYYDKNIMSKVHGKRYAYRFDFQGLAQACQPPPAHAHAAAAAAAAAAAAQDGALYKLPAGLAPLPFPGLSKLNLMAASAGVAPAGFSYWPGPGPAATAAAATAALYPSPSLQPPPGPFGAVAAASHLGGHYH
The conditions noted are these: protein: recombinant; tags: N-terminal GST; dsDNA, one strand shown. A digest of the protocol: as §1

The target in another assay is ETV5 (Homo sapiens, UniProt P41161 1-510). To be noted: protein: recombinant; tags: N-terminal GST; dsDNA, one strand shown. An outline of the steps:
as §1

A further assay concerns the target HSF1 (Homo sapiens, UniProt Q00613 1-529). The conditions noted are these: protein: recombinant; tags: N-terminal GST; chain copies: 3; dsDNA, one strand shown. An outline of the steps: as §1
The target of the next assay is T8, SPIC (Homo sapiens, UniProt Q8N5J4 1-248).
T8 sequence: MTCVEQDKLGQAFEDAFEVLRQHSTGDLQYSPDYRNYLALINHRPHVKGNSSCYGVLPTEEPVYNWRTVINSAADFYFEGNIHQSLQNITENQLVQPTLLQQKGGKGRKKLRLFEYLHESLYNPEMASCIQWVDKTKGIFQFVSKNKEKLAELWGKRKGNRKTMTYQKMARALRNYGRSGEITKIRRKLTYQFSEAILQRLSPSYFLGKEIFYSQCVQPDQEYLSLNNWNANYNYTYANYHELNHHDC
The conditions noted are these: protein: recombinant; tags: N-terminal GST; dsDNA, one strand shown. A digest of the protocol:
as §1

For the next assay, the target named is ELF4 (Homo sapiens, UniProt Q99607 1-663). The conditions noted are these: protein: recombinant; tags: N-terminal GST; dsDNA, one strand shown. An outline of the steps: as §1
A further assay deals with T9, ELK4 (Homo sapiens, UniProt P28324-2 1-405).
T9 sequence: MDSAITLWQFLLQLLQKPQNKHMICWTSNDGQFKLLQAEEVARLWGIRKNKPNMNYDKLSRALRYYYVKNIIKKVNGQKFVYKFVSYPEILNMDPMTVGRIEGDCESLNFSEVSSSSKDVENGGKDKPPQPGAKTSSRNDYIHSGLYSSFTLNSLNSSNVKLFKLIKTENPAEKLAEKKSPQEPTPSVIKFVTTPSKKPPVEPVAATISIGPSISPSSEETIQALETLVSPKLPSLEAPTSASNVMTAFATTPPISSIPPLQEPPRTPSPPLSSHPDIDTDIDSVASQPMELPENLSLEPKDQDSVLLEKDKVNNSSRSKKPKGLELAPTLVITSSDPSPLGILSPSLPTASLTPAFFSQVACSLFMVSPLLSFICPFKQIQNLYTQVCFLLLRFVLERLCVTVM
To be noted: protein: recombinant; tags: N-terminal GST; dsDNA, one strand shown. A digest of the protocol:
as §1

Another assay concerns the target T10, ETV2 (Homo sapiens, UniProt O00321 1-342).
T10 sequence: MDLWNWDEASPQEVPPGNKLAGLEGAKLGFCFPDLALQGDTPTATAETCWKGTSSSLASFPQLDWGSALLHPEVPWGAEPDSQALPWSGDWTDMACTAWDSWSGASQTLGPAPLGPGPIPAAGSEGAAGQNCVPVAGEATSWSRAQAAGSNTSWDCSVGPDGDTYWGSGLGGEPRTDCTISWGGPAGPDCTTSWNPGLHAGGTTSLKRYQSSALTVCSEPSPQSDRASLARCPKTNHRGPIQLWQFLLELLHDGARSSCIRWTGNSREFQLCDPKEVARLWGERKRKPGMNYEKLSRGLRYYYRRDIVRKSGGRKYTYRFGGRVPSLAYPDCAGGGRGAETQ
To be noted: protein: recombinant; tags: N-terminal GST; dsDNA, one strand shown. An outline of the steps:
as §1

Another assay deals with T11, ELF3 (Homo sapiens, UniProt P78545 1-371).
T11 sequence: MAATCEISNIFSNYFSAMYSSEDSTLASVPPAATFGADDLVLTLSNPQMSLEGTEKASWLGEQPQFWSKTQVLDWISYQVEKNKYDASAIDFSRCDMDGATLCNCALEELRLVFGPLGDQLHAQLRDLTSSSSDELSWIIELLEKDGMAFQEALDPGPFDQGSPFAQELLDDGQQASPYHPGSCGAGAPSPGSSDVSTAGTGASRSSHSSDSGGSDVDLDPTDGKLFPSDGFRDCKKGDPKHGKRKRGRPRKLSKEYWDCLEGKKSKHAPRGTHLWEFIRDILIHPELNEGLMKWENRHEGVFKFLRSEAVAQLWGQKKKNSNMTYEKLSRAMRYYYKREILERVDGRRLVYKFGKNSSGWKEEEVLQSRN
The conditions noted are these: protein: recombinant; tags: N-terminal GST; dsDNA, one strand shown. A digest of the protocol: as §1

A further assay addresses CRX (Homo sapiens, UniProt O43186 1-299). The conditions noted are these: protein: recombinant; tags: N-terminal GST; dsDNA, one strand shown. A digest of the protocol:
as §1

A further assay deals with ETV1 (Homo sapiens, UniProt P50549 1-477). To be noted: protein: recombinant; tags: N-terminal GST; dsDNA, one strand shown. A digest of the protocol:
as §1

Sequence of ETV1 (P50549 whole entry): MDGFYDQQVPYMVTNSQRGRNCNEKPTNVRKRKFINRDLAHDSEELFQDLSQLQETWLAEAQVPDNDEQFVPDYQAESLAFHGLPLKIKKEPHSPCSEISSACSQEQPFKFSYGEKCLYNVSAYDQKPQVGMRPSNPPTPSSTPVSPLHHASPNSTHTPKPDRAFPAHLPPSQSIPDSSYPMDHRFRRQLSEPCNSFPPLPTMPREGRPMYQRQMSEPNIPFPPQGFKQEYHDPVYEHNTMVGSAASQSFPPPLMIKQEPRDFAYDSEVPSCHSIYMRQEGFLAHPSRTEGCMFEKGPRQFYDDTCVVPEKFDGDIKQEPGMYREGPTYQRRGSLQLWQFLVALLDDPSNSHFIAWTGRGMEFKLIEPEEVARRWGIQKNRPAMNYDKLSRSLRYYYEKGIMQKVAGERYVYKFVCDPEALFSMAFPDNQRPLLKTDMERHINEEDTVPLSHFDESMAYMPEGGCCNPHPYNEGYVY
Sequence of ETV5 (P41161 whole entry): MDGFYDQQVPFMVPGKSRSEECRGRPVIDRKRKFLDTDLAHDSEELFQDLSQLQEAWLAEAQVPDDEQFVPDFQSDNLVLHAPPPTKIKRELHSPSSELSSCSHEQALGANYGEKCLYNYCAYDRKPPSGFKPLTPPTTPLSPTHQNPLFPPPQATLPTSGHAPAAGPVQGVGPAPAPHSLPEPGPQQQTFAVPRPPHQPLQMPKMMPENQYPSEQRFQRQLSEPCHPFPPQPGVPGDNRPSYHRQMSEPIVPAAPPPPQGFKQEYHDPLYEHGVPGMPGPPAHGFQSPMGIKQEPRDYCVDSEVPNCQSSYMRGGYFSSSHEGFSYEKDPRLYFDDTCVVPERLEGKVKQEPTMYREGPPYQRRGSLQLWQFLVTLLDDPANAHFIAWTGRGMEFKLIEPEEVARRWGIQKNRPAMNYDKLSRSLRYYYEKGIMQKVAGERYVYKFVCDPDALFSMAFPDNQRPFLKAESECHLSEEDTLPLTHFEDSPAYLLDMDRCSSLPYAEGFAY
Sequence of ELF4 (Q99607 whole entry): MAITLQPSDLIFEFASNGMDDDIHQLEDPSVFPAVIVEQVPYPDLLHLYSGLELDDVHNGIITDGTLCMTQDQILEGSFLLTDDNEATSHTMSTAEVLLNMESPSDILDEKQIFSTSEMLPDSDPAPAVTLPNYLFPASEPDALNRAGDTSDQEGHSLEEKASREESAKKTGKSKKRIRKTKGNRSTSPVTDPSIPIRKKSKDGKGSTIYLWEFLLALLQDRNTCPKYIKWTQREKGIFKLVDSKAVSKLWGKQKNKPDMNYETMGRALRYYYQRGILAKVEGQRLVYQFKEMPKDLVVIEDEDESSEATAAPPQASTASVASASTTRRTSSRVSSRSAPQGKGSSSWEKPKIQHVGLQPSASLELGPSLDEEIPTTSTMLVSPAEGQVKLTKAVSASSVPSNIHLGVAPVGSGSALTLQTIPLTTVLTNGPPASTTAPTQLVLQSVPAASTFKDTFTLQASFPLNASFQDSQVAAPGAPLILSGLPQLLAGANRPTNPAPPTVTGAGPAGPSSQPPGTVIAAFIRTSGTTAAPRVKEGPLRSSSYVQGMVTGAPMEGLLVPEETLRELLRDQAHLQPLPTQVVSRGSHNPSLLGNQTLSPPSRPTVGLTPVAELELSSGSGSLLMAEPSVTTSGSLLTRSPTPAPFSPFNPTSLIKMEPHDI
Sequence of ELF1 (P32519 whole entry): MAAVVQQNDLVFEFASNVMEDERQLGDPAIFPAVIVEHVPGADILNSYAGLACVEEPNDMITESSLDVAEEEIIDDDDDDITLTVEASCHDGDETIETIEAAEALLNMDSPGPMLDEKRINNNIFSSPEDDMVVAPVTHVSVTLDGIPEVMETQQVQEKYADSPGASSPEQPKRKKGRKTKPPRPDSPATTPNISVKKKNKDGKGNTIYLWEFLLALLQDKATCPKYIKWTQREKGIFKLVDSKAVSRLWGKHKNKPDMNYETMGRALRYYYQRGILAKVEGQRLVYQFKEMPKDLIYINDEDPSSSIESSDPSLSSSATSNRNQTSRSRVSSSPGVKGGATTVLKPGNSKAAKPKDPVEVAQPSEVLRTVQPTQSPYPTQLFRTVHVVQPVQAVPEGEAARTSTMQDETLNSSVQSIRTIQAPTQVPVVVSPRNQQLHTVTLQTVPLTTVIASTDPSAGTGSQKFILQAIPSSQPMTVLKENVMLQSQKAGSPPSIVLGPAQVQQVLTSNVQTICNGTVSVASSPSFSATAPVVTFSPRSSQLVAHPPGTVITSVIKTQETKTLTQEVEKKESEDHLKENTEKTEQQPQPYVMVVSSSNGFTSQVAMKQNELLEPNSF
Sequence of SPIB (Q01892 whole entry): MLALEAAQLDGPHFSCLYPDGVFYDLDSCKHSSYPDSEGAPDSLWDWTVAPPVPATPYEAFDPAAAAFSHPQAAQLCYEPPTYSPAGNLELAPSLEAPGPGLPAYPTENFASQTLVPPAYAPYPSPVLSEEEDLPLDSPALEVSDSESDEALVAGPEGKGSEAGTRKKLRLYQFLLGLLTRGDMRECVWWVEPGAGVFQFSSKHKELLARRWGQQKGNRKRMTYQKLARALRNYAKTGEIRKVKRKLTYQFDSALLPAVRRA
Sequence of CRX (O43186 whole entry): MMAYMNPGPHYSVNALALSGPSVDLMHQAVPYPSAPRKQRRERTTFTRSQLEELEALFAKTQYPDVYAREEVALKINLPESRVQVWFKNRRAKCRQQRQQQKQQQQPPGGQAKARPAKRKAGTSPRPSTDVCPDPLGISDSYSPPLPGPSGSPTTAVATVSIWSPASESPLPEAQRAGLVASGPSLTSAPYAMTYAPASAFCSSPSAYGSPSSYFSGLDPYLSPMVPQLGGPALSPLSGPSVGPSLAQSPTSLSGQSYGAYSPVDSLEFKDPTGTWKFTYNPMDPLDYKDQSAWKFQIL
Sequence of HSF1 (Q00613 whole entry): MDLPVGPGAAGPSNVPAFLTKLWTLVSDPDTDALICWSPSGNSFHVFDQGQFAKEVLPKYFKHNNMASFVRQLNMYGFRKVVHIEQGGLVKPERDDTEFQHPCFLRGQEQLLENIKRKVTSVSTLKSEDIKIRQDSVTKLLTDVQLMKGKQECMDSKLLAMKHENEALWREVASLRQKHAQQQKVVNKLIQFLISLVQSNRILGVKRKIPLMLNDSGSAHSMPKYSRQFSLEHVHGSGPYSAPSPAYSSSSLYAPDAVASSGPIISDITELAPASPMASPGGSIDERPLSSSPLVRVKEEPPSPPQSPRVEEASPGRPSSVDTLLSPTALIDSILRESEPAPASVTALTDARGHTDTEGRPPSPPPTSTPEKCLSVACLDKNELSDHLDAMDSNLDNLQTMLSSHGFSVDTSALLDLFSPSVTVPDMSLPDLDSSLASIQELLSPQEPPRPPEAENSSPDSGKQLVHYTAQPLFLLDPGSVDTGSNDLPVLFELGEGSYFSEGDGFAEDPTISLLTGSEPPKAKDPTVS

TTCGAT: the binding signal with FLI1 is 1.32 fold enrichment (6-mer frequency, TF over GST control); in the assay with ELK1, 1.23 fold enrichment (6-mer frequency, TF over GST control); with GABPA, 1.22 fold enrichment (6-mer frequency, TF over GST control); with ERG it was 1.43 fold enrichment (6-mer frequency, TF over GST control); in the assay with ELF1 it was 1.41 fold enrichment (6-mer frequency, TF over GST control); with EHF, 1.38 fold enrichment (6-mer frequency, TF over GST control). Besides, the binding signal with SPI1 was 1.29 fold enrichment (6-mer frequency, TF over GST control); with SPIB, 1.24 fold enrichment (6-mer frequency, TF over GST control); in the assay with ELK3, 1.32 fold enrichment (6-mer frequency, TF over GST control); with FEV, 1.27 fold enrichment (6-mer frequency, TF over GST control); with ETV5, 1.36 fold enrichment (6-mer frequency, TF over GST control); with HSF1 it was 1.79 fold enrichment (6-mer frequency, TF over GST control). The binding signal is 1.3 fold enrichment (6-mer frequency, TF over GST control) with SPIC; 1.27 fold enrichment (6-mer frequency, TF over GST control) in the assay with ELF4; 1.16 fold enrichment (6-mer frequency, TF over GST control) in the assay with ELK4; 1.23 fold enrichment (6-mer frequency, TF over GST control) in the assay with ETV2; 1.42 fold enrichment (6-mer frequency, TF over GST control) in the assay with ELF3; 1.56 fold enrichment (6-mer frequency, TF over GST control) in the assay with CRX. For the same sequence, the binding signal with ETV1 is 1.34 fold enrichment (6-mer frequency, TF over GST control).

The values above are taken from PMC7862700, “An all-to-all approach to the identification of sequence-specific readers for epigenetic DNA modifications on cytosine”.
